Data reported in PubChem BioAssay AID1159580 (chemical genetic matrix, 2015).
Screen size: about 5,500 compounds; about 2,000 (36%) were called active. Not shown: some 18% with an inconclusive outcome. Cut-off read from the data, not from the text of the source: active = normalized growth mostly below about 0.91 (no sharp cut-off); inconclusive = no clear call, values can overlap the other calls; inactive = mostly above about 0.92. Some of the results follow.

Assay: chemical genetic growth profiling, strain panel (AID 1159580);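 note: tested at 20 µM; growth read once vehicle control cultures reached saturation at 30 °C; 1 = growth at the plate median or of vehicle wells; lower values mean less growth of the strain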
Settings: growth OD

Measured: normalized growth

Nc1nc(/C(=C/CC(=O)O)C(=O)N[C@@H]2C(=O)N3C(C(=O)O)=CCS[C@H]23)cs1
inactive: S. cerevisiae deletion strains, locus YJR075W, strain HOC1, active compounds read low 1.01 | S. cerevisiae deletion strains, locus YKL009W, strain mrt4, active compounds read low 0.986 | S. cerevisiae deletion strains, locus YKL068W, active compounds read low 0.997 | S. cerevisiae deletion strains, locus YKL085W, strain MDH1 (second series), active compounds read low 0.987 | S. cerevisiae deletion strains, locus YKL085W, strain MDH1, active compounds read low 0.987 | S. cerevisiae deletion strains, locus YKL160W, strain elf1, active compounds read low 0.993 | S. cerevisiae deletion strains, locus YKL190W, strain CNB1, active compounds read low 1.01 | S. cerevisiae deletion strains, locus YKR001C, strain vps1, active compounds read low 0.981 | S. cerevisiae deletion strains, locus YKR026C, strain gcn3, active compounds read low 1 | S. cerevisiae deletion strains, locus YKR091W, strain srl3, active compounds read low 1.01 | S. cerevisiae deletion strains, locus YLL001W, strain dnm1, active compounds read low 1.01 | S. cerevisiae deletion strains, locus YLL026W, active compounds read low 1.01 | S. cerevisiae deletion strains, locus YLL041C, strain sdh2, active compounds read low 1.01 | S. cerevisiae deletion strains, locus YLR027C, strain aat2, active compounds read low 1.01 | S. cerevisiae deletion strains, locus YLR039C, strain RIC1, active compounds read low 1.03 | S. cerevisiae deletion strains, locus YLR058C, strain SHM2, active compounds read low 0.996 | S. cerevisiae deletion strains, locus YLR102C, strain apc9, active compounds read low 0.996 | S. cerevisiae deletion strains, locus YLR113W, strain HOG1, active compounds read low 0.998 | S. cerevisiae deletion strains, locus YLR221C, strain rsa3, active compounds read low 1.01 | S. cerevisiae deletion strains, locus YLR258W, strain gsy2, active compounds read low 0.999 | S. cerevisiae deletion strains, locus YLR262C, strain YPT6 (second series), active compounds read low 1.03 | S. cerevisiae deletion strains, locus YLR262C, strain YPT6, active compounds read low 1.02 | S. cerevisiae deletion strains, locus YLR268W, strain sec22, active compounds read low 0.987 | S. cerevisiae deletion strains, locus YLR320W, strain mms22, active compounds read low 1.01 | S. cerevisiae deletion strains, locus YLR330W, strain CHS5, active compounds read low 0.99 | S. cerevisiae deletion strains, locus YLR342W, strain FKS1 (second series), active compounds read low 1 | S. cerevisiae deletion strains, locus YLR342W, strain FKS1, active compounds read low 1.01 | S. cerevisiae deletion strains, locus YLR357W, strain rsc2, active compounds read low 1.01 | S. cerevisiae deletion strains, locus YLR370C, strain arc18, active compounds read low 1 | S. cerevisiae deletion strains, locus YLR371W, strain rom2, active compounds read low 0.995 | S. cerevisiae deletion strains, locus YLR384C, strain iki3, active compounds read low 0.997 | S. cerevisiae deletion strains, locus YLR418C, strain cdc73, active compounds read low 1 | S. cerevisiae deletion strains, locus YML016C, strain PPZ1, active compounds read low 0.984 | S. cerevisiae deletion strains, locus YML032C, strain rad52, active compounds read low 0.997 | S. cerevisiae deletion strains, locus YML120C, strain ndi1, active compounds read low 1 | S. cerevisiae deletion strains, locus YML124C, strain tub3, active compounds read low 0.982 | S. cerevisiae deletion strains, locus YMR058W, strain fet3, active compounds read low 0.998 | S. cerevisiae deletion strains, locus YMR078C, strain ctf18, active compounds read low 0.991 | S. cerevisiae deletion strains, locus YMR125W, strain sto1, active compounds read low 1.01 | S. cerevisiae deletion strains, locus YMR129W, active compounds read low 1.01 | S. cerevisiae deletion strains, locus YMR205C, strain PFK2, active compounds read low 1.01 | S. cerevisiae deletion strains, locus YMR223W, strain ubp8, active compounds read low 1 | S. cerevisiae deletion strains, locus YMR231W, strain pep5, active compounds read low 1.01 | S. cerevisiae deletion strains, locus YMR263W, strain SAP30, active compounds read low 1.01 | S. cerevisiae deletion strains, locus YMR307W, strain GAS1, active compounds read low 0.996 | S. cerevisiae deletion strains, locus YNL067W, strain RPL9B, active compounds read low 1.03 | S. cerevisiae deletion strains, locus YNL071W, strain lat1, active compounds read low 1 | S. cerevisiae deletion strains, locus YNL128W, strain TEP1, active compounds read low 1.01 | S. cerevisiae deletion strains, locus YNL153C, strain GIM3, active compounds read low 0.995 | S. cerevisiae deletion strains, locus YNL183C, strain NPR1, active compounds read low 0.961 | S. cerevisiae deletion strains, locus YNL209W, strain ssb2, active compounds read low 0.994 | S. cerevisiae deletion strains, locus YNL233W, strain BNI4, active compounds read low 0.993 | S. cerevisiae deletion strains, locus YNL248C, strain rpa49, active compounds read low 1.01 | S. cerevisiae deletion strains, locus YNL250W, strain rad50, active compounds read low 0.987 | S. cerevisiae deletion strains, locus YNL271C, strain bni1, active compounds read low 0.987 | S. cerevisiae deletion strains, locus YNL298W, strain CLA4, active compounds read low 0.984 | S. cerevisiae deletion strains, locus YNL307C, strain MCK1, active compounds read low 0.998 | S. cerevisiae deletion strains, locus YNL322C, strain KRE1 (second series), active compounds read low 1.01 | S. cerevisiae deletion strains, locus YNL322C, strain KRE1, active compounds read low 0.994 | S. cerevisiae deletion strains, locus YNR049C, strain mso1, active compounds read low 1 | S. cerevisiae deletion strains, locus YNR052C, strain pop2, active compounds read low 0.983 | S. cerevisiae deletion strains, locus YOL006C, strain TOP1, active compounds read low 1.02 | S. cerevisiae deletion strains, locus YOL012C, strain htz1 2.11 | S. cerevisiae deletion strains, locus YOL147C, strain pex11, active compounds read low 0.997 | S. cerevisiae deletion strains, locus YOR001W, strain rrp6, active compounds read low 1.01 | S. cerevisiae deletion strains, locus YOR061W, strain CKA2, active compounds read low 0.984 | S. cerevisiae deletion strains, locus YOR069W, strain VPS5, active compounds read low 0.993 | S. cerevisiae deletion strains, locus YOR070C, strain gyp1, active compounds read low 1 | S. cerevisiae deletion strains, locus YOR080W, strain dia2, active compounds read low 1.01 | S. cerevisiae deletion strains, locus YOR083W, strain WHI5, active compounds read low 1.01 | S. cerevisiae deletion strains, locus YOR106W, strain vam3, active compounds read low 1.02 | S. cerevisiae deletion strains, locus YOR136W, strain idh2, active compounds read low 0.983 | S. cerevisiae deletion strains, locus YOR144C, strain elg1, active compounds read low 0.988 | S. cerevisiae deletion strains, locus YOR184W, strain ser1, active compounds read low 0.999 | S. cerevisiae deletion strains, locus YOR231W, strain MKK1, active compounds read low 0.986 | S. cerevisiae deletion strains, locus YOR265W, strain rbl2, active compounds read low 1.01 | S. cerevisiae deletion strains, locus YOR270C, strain vph1, active compounds read low 1.06 | S. cerevisiae deletion strains, locus YOR290C, strain snf2, active compounds read low 0.995 | S. cerevisiae deletion strains, locus YOR316C, strain cot1, active compounds read low 0.992 | S. cerevisiae deletion strains, locus YPL051W, strain arl3, active compounds read low 1 | S. cerevisiae deletion strains, locus YPL055C, strain LGE1, active compounds read low 1.01 | S. cerevisiae deletion strains, locus YPL078C, strain atp4, active compounds read low 1 | S. cerevisiae deletion strains, locus YPL106C, strain sse1, active compounds read low 1.01 | S. cerevisiae deletion strains, locus YPL240C, strain hsp82, active compounds read low 1.01 | S. cerevisiae deletion strains, locus YPL241C, strain CIN2, active compounds read low 0.993 | S. cerevisiae deletion strains, locus YPL256C, strain CLN2, active compounds read low 0.961 | S. cerevisiae deletion strains, locus YPR119W, strain clb2, active compounds read low 0.997 | S. cerevisiae deletion strains, locus YPR141C, strain kar3, active compounds read low 0.99 | S. cerevisiae deletion strains, locus YPR163C, strain tif3, active compounds read low 0.982 | S. cerevisiae deletion strains, locus YPR167C, strain met16, active compounds read low 0.991 | S. cerevisiae deletion strains, strain wtn01, active compounds read low 0.985 | S. cerevisiae strains, strain wild type, active compounds read low 1.01
